NPC1 prom act: activators of NPC1 promoter. Huh7 NPC1 promoter luciferase reporter, 24 h. Potency, µM (top dose mostly 9.22 µM), without a hit: at the top dose activation, most hits filed as activators. actives 2.4% (n = 320,000). AID 485313; note: % of control where 0% means no effect; nearly all actives have a fitted effect of over 60% in size
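Readout is luciferase luminescence, reflecting NPC1 promoter activation in stably transfected Huh7 cells after 24 h compound exposure at 37 °C in reduced-serum medium with 10% FBS.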
p53 reactivator: restores transcriptional activity of mutant p53; actives 0.063% (n = 320,000); H1299 p53-A138V BP100-luciferase reporter, luminescence, 24 h; AID 504706; Potency, µM (top dose mostly 92.2 µM), inactives show top-dose activity change, positive = activation, hits mostly activators; note: % of control where 0% means no effect; nearly all actives have a fitted effect of over 45% in size
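H1299 (p53-null), stable ts p53-A138V + BP100-Luc; 1000 cells/well, Opti-MEM/10% FBS; cpd 4 pt, 1:5; 24 h, 37 deg C, 5% CO2; detection reagent 10 min RT; luminescence.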
FLuc counter: inhibits or activates purified firefly luciferase, miR-21 counter-screen; P08659; purified FLuc, Km substrates, luminescence inhibition; Potency, µM (series often up to 57.5 µM), without a hit: top-dose activity change, negative = inhibition, most hits filed as inhibitors; actives 6.9% (n = 360,000); AID 588342;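 note: plate controls were vehicle for no effect and reference inhibitor for full effect; nearly all actives have a fitted effect of over 55% in size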
Target sequence (P08659 whole entry, looked up): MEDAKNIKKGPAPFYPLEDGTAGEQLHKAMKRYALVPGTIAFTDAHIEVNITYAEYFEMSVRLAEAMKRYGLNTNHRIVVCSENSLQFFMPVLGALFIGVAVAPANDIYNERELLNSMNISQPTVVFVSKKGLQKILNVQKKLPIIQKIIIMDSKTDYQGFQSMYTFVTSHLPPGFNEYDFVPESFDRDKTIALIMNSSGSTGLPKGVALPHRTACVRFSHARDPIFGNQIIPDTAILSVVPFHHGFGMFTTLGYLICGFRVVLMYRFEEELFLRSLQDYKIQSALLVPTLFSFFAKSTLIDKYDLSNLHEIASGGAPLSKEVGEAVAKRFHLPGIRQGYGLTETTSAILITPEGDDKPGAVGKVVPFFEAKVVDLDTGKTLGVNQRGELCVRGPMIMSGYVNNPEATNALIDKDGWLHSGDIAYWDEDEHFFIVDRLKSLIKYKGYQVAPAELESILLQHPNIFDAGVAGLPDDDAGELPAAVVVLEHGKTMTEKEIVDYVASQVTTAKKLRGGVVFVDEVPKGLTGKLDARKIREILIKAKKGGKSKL
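Biochemical qHTS of compounds, final roughly 60 µM downward over six points, against 10 nM purified firefly luciferase using Km concentrations of substrates (10 uM D-luciferin, 10 uM ATP) in Tris acetate pH 7.5 buffer; luminescence output.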
SMN2 splice enh: increases expression of the SMN2 splice variant | HEK293 SMN2-luciferase splicing reporter, luminescence, 30-36 h | Potency, µM (top dose mostly 46.1 µM), for the others: at the top dose activity change, positive = activation, usual class: activators | actives 2.8% (n = 210,000) | AID 1458; note: % of control where 0% means no effect; nearly all actives have a fitted effect of over 55% in size
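HEK293 cells carry an SMN2 minigene-luciferase reporter in which exon 7 inclusion puts luciferase in frame. Cells were seeded at 2000 cells/well, attached for 10-12 hours, then exposed to compounds for 30-36 hours at 37C before ONE-Glo luminescence.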
ELG1 genotox: induces genotoxicity in HEK293T cells with luciferase-tagged ELG1. Potency, µM (titrated, usually from 46 µM), inactives show at the highest dose activity change, positive = activation, hits mostly activators. AID 504466. HEK293T ELG1-luciferase reporter, luminescence, 16 h. actives 1.3% (n = 330,000); note: % of control where 0% means no effect; nearly all actives have a fitted effect of over 60% in size
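HEK293T cells expressing luciferase-tagged ELG1 were treated with compound or DMSO for 16 hr at 37°C. Luciferase activity was then read after 30 min with ONE-Glo at room temperature; rising signal flags genetic stress.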
Rab9 prom act: Rab9 promoter activation; Huh7 Rab9 promoter-luciferase reporter, luminescence, 24 h; Potency, µM (doses to about 9.22 µM), inactives show at the highest dose activation, negative = inhibition, most hits filed as activators; actives 2.8% (n = 320,000); note: % of control where 0% means no effect; nearly all actives have a fitted effect of over 60% in size
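Huh7 cells stably carrying Rab9 promoter–luciferase reporter, plated 1500 cells/well, compound added after 2 h and incubated 24 h at 37 °C; luciferase luminescence then read after 10 min with detection reagent.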
An asterisk follows results filed as active; [ ] = remark or other dose. Hits are enriched below; roughly 7.3% of the tested compounds scored in any of these assays. Calls come from the whole dose curve; as a rule, active = well fitted curve in the direction sought with a large enough effect; inconclusive = small, poorly fitted or top-dose-only effect, or another doubt; inactive = no such curve, though single readings can be large; an effect the other way counts as inactive or inconclusive. Potency is the fitted concentration of half-maximal effect.

O=C(CSc1nnc(NC(=O)c2ccco2)s1)Nc1ccc(F)cc1 was read as NPC1 prom act 11%, p53 reactivator 3%, FLuc counter 15µM*, SMN2 splice enh 26%, ELG1 genotox 4% and Rab9 prom act 19%.
`Cc1ccc(C(=O)O/N=C(\N)Cc2cccs2)c(Cl)c1` gave NPC1 prom act 1.6µM*, p53 reactivator inconclusive, FLuc counter 1.2µM*, ELG1 genotox 2.1µM* and Rab9 prom act 2µM*.
Screening CCOc1ccccc1CNC(=O)c1ccc(CS(=O)Cc2cccc(Cl)c2)o1 (configuration not stated) returned FLuc counter 0%.
`COCCCNC(=S)N/N=C/c1ccc(O)cc1O` gave NPC1 prom act 2%, p53 reactivator 4%, FLuc counter inconclusive, ELG1 genotox 1% and Rab9 prom act -6%.
`Cc1cc(NC(=O)c2ccc(F)cc2)no1` gave NPC1 prom act inconclusive, FLuc counter 17µM*, ELG1 genotox inconclusive and Rab9 prom act inconclusive.
For Cc1ccc2cc(/C=N/Nc3nc4ccccc4[nH]3)c(Cl)nc2c1 the results were NPC1 prom act 2.8µM*, p53 reactivator inconclusive, FLuc counter 0.085µM*, SMN2 splice enh 5µM*, ELG1 genotox inconclusive and Rab9 prom act 0.63µM*.
`Cc1noc(-c2ccc(-c3noc(-c4cccc(Cl)c4)n3)cc2)n1` gave FLuc counter -2%.
Screening CC(C)OC(=O)CSc1nc2c(cc1C#N)CCCCC2 returned NPC1 prom act inconclusive, p53 reactivator 4%, FLuc counter -2%, SMN2 splice enh inconclusive, ELG1 genotox 12% and Rab9 prom act inconclusive.
For COc1ccc2o/c(=N\O)c(C(=O)Nc3ccccc3OC)cc2c1 the results were NPC1 prom act -1%, p53 reactivator 16%, FLuc counter inconclusive, SMN2 splice enh 22%, ELG1 genotox -3% and Rab9 prom act -2%.
For N/C(=N\OC(=O)c1cccnc1)c1ccccc1Cl the results were NPC1 prom act 23%, p53 reactivator inconclusive, FLuc counter 17µM*, SMN2 splice enh -33%, ELG1 genotox 3% and Rab9 prom act 20%.
Screening Cc1ccc(OCC(O)CN2C(=O)NC(C)(C)C2=O)c(C)c1 (configuration not stated) returned NPC1 prom act -2%, p53 reactivator 11%, FLuc counter 1%, SMN2 splice enh 6%, ELG1 genotox 2% and Rab9 prom act -3%.
For CCN(CC)S(=O)(=O)c1ccc(C(=O)NNC2=NS(=O)(=O)c3ccccc32)cc1 the results were NPC1 prom act -1%, p53 reactivator 7%, FLuc counter -13%, ELG1 genotox 2% and Rab9 prom act -3%.
Screening Cc1ccccc1C(=O)Nc1ccc2c(c1)OCO2 returned NPC1 prom act 0.45µM*, p53 reactivator 1%, FLuc counter 4.8µM*, SMN2 splice enh 0.79µM*, ELG1 genotox 1.6µM* and Rab9 prom act 0.45µM*.
For O=C(c1cccc(F)c1)N1CCC2(CCCN(C(c3ccccc3)c3ccccc3)C2)CC1 the results were SMN2 splice enh 15%.
CC(=O)[C@]1(O)CC[C@@H]2[C@H]3C[C@@H](C)C4=CC(=O)CC[C@@]4(C)C3[C@@H](O)C[C@]21C (some centres not stated) was read as SMN2 splice enh 5%[9.22 µM].
Cc1ccccc1C(=O)Nc1cccc(-c2ccc3nncn3n2)c1 was read as NPC1 prom act -3%, p53 reactivator 0%, FLuc counter -15%, SMN2 splice enh 9%, ELG1 genotox 0% and Rab9 prom act 15%.
`COc1ccc(Nc2nc(NCC3CCCO3)c3ccccc3n2)c(OC)c1` (configuration not stated) gave NPC1 prom act -3%, p53 reactivator -7%, FLuc counter 24µM*, SMN2 splice enh -44%, ELG1 genotox -21% and Rab9 prom act -6%.
CCOC(=O)c1ccc(N2C(=O)CC(SCC(=O)Nc3ccc(S(N)(=O)=O)cc3)C2=O)cc1 (configuration not stated) was read as NPC1 prom act -2%, p53 reactivator 0%, FLuc counter 0%, SMN2 splice enh 13%, ELG1 genotox -2% and Rab9 prom act -39%.
`Cn1c(/C(C#N)=C/c2ccc(O)cc2)nc2ccccc21` gave NPC1 prom act inconclusive, p53 reactivator 6%, FLuc counter 12µM*, ELG1 genotox inconclusive and Rab9 prom act inconclusive.
Screening C/C(=N\NC(=O)c1ccc(NS(=O)(=O)c2cccs2)cc1)c1ccc(C(C)(C)C)cc1 returned NPC1 prom act 0%, p53 reactivator inconclusive, FLuc counter 12µM*, SMN2 splice enh inconclusive, ELG1 genotox 0% and Rab9 prom act -7%.
Screening Cc1ccc(C)c(N2CCN(C(c3ccc(F)cc3)c3nnc(-c4ccccc4)o3)CC2)c1 (configuration not stated) returned FLuc counter -5% and SMN2 splice enh -10%.
Screening Cc1ccn2cc(CSc3ccccc3)nc2c1 returned NPC1 prom act 1.3µM*, p53 reactivator inconclusive, FLuc counter 4.8µM*, SMN2 splice enh 13µM*, ELG1 genotox 3.7µM* and Rab9 prom act 1.4µM*.
Cc1nc2ccccc2c(=O)n1/N=C/c1cccs1 was read as NPC1 prom act 12%, p53 reactivator 2%, FLuc counter -17%, SMN2 splice enh 8%, ELG1 genotox 1% and Rab9 prom act inconclusive.
For Cc1cc(Br)ccc1NC(=O)c1ccco1 the results were NPC1 prom act 8%, FLuc counter -8%, ELG1 genotox 8% and Rab9 prom act 16%.
Screening Cc1c(Cl)cccc1NC(=O)c1ccc2c(c1)CCN2S(=O)(=O)c1ccccc1 returned FLuc counter 4% and SMN2 splice enh -3%.
`CN(C)S(=O)(=O)Oc1cccc(C(=O)Nc2cccc(Cl)c2)c1` gave NPC1 prom act inconclusive, p53 reactivator 27%, FLuc counter 13µM*, SMN2 splice enh inconclusive, ELG1 genotox 0% and Rab9 prom act inconclusive.
For Cc1ccc(Cn2c(-c3ccccc3)nc3ccccc32)cc1 the results were FLuc counter inconclusive and SMN2 splice enh -17%.
CCCOc1cccc(/C=N/NC(=O)c2csc(C)c2C)c1 was read as NPC1 prom act 22%, p53 reactivator 1%, FLuc counter 4.8µM*, SMN2 splice enh -25%, ELG1 genotox 6% and Rab9 prom act 10%.
COc1cc(C2C(=O)c3ccccc3C2=O)ccc1O was read as NPC1 prom act 0%, p53 reactivator 10%, FLuc counter 24µM*, ELG1 genotox 8% and Rab9 prom act 0%.

Bioassay records from PubChem BioAssay.
